# Experimental data as given in PubChem BioAssay (Tox21).
# Records with an inconclusive call do not appear. Entries that show only a call come without a potency. A number with no mark means an inactive call. Calls of active or inactive are those of the source. Calls come from the whole dose curve; as a rule, active = well fitted inhibition curve with a large enough effect in the repeat runs; inconclusive = weak or mixed curves; inactive = no such curve, though single readings can be large or run the other way.
# Molecular target: Cytochrome P450 2D6 (Homo sapiens) (UniProt P10635)
# Sequence (P10635 whole entry, looked up): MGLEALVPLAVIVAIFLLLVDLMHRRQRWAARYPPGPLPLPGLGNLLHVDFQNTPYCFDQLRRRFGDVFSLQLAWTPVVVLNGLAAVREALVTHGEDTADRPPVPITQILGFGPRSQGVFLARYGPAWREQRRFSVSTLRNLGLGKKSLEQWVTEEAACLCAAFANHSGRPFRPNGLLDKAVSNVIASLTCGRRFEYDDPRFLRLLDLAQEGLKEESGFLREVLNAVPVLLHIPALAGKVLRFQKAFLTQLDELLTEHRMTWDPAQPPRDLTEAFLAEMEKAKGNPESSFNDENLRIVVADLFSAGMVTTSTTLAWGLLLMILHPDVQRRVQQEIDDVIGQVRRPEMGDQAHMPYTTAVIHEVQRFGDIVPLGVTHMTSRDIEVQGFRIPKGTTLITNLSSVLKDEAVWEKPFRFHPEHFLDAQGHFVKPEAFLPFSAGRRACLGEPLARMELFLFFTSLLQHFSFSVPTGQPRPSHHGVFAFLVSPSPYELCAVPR
# Experiment: Cytochrome P450 Family 2 Subfamily D Member 6 (CYP2D6) small molecule antagonists: luciferase reporter qHTS assay (AID 1671196); note: nearly all actives have a fitted effect of over 50% in size
# Details: P450-Glo CYP2D6 enzyme assay, luciferin luminescence, 1 h; series mostly up to 115 µM
# Outline: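 CYP2D6 activity was followed as luminescence from its luciferin product after a 1 h NADPH-driven reaction at room temperature. Enzyme-substrate mix and compound were pre-incubated for 10 min, and the signal was read 20 min after adding detection reagent.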
# Potency is the fitted concentration of half-maximal effect.
SMILES,Potency,"activity change, negative = inhibition"
Cc1ncc(CSSCc2cnc(C)c(O)c2CO)c(CO)c1O,6.17 µM (active),–
CC(C)COC(=O)c1ccccc1O,inactive,–
CCCCCCC(=O)OCC,inactive,–
C=CC(=O)OCCCCCC,inactive,–
COc1cc(O)cc(O)c1,inactive,–
CCCCCCC(CCCCCCCCCCC(=O)OCC(COC(C)=O)OC(C)=O)OC(C)=O (centres undefined),inactive,–
C[N+](C)(C)CC[N+]1(C)Cc2c(Cl)c(Cl)c(Cl)c(Cl)c2C1,1.55 µM (active),–
NC1CCN(c2cccc(Cl)n2)CC1,1.23 µM (active),–
C(=C(c1ccccc1)c1ccccc1)c1ccccc1,inactive,–
NC(=S)Nc1cccc2ccccc12,2.01 µM (active),–
NCCN1CCNC1=O,inactive,–
COC(=O)CCCC(=O)O,inactive,–
C=C(C)C(=O)NCCCN(C)C,inactive,–
CC(C)(C)C(=O)/C=C/c1ccc(Cl)cc1,inactive,–
CC(C)CCCC(C)CCCC(C)CCCCC(C)CCCC(C)CCCC(C)C (centres undefined),inactive,–
N#CCN(CC#N)CCN(CC#N)CC#N,inactive,–
FC(F)(F)C(F)(F)C(F)(F)C(F)(F)C(F)(F)C(F)(F)C(F)(F)C(F)(F)C(F)(F)C(F)(F)F,–,-5% [at 10.5 µM]
C=CCOc1nc(OCC=C)nc(OCC=C)n1,39.9 µM (active),–
OCC(CO)(CO)COCC(CO)(CO)CO,inactive,–

SMILES,Potency,"activity change, negative = inhibition"
O=C1OC(=O)c2cc([N+](=O)[O-])ccc21,35.5 µM (active),–
C/C=C1\C(=O)C[C@H]2[C@@H]3CCC4=CC(=O)CC[C@]4(C)[C@H]3CC[C@]12C,inactive,–
OC1OC[C@@H](O)[C@H](O)[C@H]1O (some centres undefined),inactive,–
CN1[C@@H]2CC[C@H]1CC(NC(=O)n1c(=O)[nH]c3ccccc31)C2 (some centres undefined),0.776 µM (active),–
CCCCCC[C@@H](CCC)C(=O)O,inactive,–
CCCCCCCCCCCCCCC,inactive,–
O=c1[nH]c2ccccc2c(=O)n1CCCl,inactive,–
Cc1cc(C)cc(OCC2CNC(=O)O2)c1 (centres undefined),inactive,–
CSc1ccc(C=O)cc1,inactive,–
CCCCOCC(C)OCC(C)O (centres undefined),29 µM (active),–
CC(C)=CC(=O)O,inactive,–
CC1CCN(CCCC(=O)c2ccc(F)cc2)CC1,0.246 µM (active),–
Oc1cc(O)c2c(c1)O[C@H](c1ccc(O)c(O)c1)[C@H](O)C2,inactive,–
CCC(=O)Nc1cccc(N)c1,inactive,–
CC(C)(C)N(CCO)CCO,inactive,–
C#CC(O)CCCCC (centres undefined),inactive,–
CN(C)CCOC(c1ccc(Cl)cc1)c1ccccn1 (centres undefined),13.8 µM (active),–
CCN(CC)C(=O)c1ccc(O)c(OC)c1,inactive,–

# Molecular target: Cytochrome P450 2C19 (Homo sapiens) (UniProt P33261)
# Sequence (P33261 whole entry, looked up): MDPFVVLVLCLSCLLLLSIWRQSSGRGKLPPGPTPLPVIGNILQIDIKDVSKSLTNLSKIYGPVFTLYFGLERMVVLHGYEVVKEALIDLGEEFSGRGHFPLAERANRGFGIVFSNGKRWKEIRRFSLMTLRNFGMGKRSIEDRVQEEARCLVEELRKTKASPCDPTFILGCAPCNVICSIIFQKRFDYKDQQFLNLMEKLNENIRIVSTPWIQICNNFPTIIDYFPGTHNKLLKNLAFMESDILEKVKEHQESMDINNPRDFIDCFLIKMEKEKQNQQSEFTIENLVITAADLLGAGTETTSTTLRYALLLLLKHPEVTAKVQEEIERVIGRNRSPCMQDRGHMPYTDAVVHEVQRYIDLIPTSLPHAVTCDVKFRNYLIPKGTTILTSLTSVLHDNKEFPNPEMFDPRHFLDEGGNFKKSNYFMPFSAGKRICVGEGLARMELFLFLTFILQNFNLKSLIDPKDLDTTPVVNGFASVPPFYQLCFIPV
# Experiment: Cytochrome P450 Family 2 Subfamily C Member 19 (CYP2C19) small molecule antagonists: luciferase reporter qHTS assay (AID 1671197); note: nearly all actives have a fitted effect of over 65% in size
# Details: P450-Glo CYP2C19 enzyme, luciferin luminescence, 1 h; series mostly up to 115 µM
# Outline: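 P450-Glo CYP2C19 screening system; proluciferin substrate; DMSO compound stocks; 10 min RT preincubation; NADPH regeneration, 1 h at 37C; luciferin detection reagent, 20 min RT; luminescence as RLU.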
SMILES,Potency,"activity change, negative = inhibition"
Cc1ncc(CSSCc2cnc(C)c(O)c2CO)c(CO)c1O,15.5 µM (active),–
CC(C)COC(=O)c1ccccc1O,inactive,–
CCCCCCC(=O)OCC,inactive,–
C=CC(=O)OCCCCCC,inactive,–
COc1cc(O)cc(O)c1,30.9 µM (active),–
CCCCCCC(CCCCCCCCCCC(=O)OCC(COC(C)=O)OC(C)=O)OC(C)=O (centres undefined),inactive,–
C[N+](C)(C)CC[N+]1(C)Cc2c(Cl)c(Cl)c(Cl)c(Cl)c2C1,inactive,–
NC1CCN(c2cccc(Cl)n2)CC1,inactive,–
C(=C(c1ccccc1)c1ccccc1)c1ccccc1,5.03 µM (active),–
NC(=S)Nc1cccc2ccccc12,–,-10% [at 10.5 µM]
NCCN1CCNC1=O,inactive,–
COC(=O)CCCC(=O)O,inactive,–
C=C(C)C(=O)NCCCN(C)C,inactive,–
CC(C)(C)C(=O)/C=C/c1ccc(Cl)cc1,7.96 µM (active),–
CC(C)CCCC(C)CCCC(C)CCCCC(C)CCCC(C)CCCC(C)C (centres undefined),inactive,–
N#CCN(CC#N)CCN(CC#N)CC#N,inactive,–
FC(F)(F)C(F)(F)C(F)(F)C(F)(F)C(F)(F)C(F)(F)C(F)(F)C(F)(F)C(F)(F)C(F)(F)F,–,-6.18% [at 10.5 µM]
C=CCOc1nc(OCC=C)nc(OCC=C)n1,1.78 µM (active),–
OCC(CO)(CO)COCC(CO)(CO)CO,inactive,–

SMILES,Potency,"activity change, negative = inhibition"
O=C1OC(=O)c2cc([N+](=O)[O-])ccc21,inactive,–
C/C=C1\C(=O)C[C@H]2[C@@H]3CCC4=CC(=O)CC[C@]4(C)[C@H]3CC[C@]12C,6.2 µM (active),–
OC1OC[C@@H](O)[C@H](O)[C@H]1O (some centres undefined),inactive,–
CN1[C@@H]2CC[C@H]1CC(NC(=O)n1c(=O)[nH]c3ccccc31)C2 (some centres undefined),inactive,–
CCCCCC[C@@H](CCC)C(=O)O,inactive,–
CCCCCCCCCCCCCCC,inactive,–
O=c1[nH]c2ccccc2c(=O)n1CCCl,inactive,–
Cc1cc(C)cc(OCC2CNC(=O)O2)c1 (centres undefined),inactive,–
CSc1ccc(C=O)cc1,inactive,–
CCCCOCC(C)OCC(C)O (centres undefined),inactive,–
CC(C)=CC(=O)O,inactive,–
CC1CCN(CCCC(=O)c2ccc(F)cc2)CC1,34.7 µM (active),–
Oc1cc(O)c2c(c1)O[C@H](c1ccc(O)c(O)c1)[C@H](O)C2,inactive,–
CCC(=O)Nc1cccc(N)c1,inactive,–
CC(C)(C)N(CCO)CCO,inactive,–
C#CC(O)CCCCC (centres undefined),80.3 µM (active),–
CN(C)CCOC(c1ccc(Cl)cc1)c1ccccn1 (centres undefined),inactive,–
CCN(CC)C(=O)c1ccc(O)c(OC)c1,inactive,–
